The panel holds about 79,000 compounds, 15% with a hit somewhere; the sample as a whole holds those more often. A number with no mark means an inactive call. Activity calls are given as the source filed them. Rule as the data show it: active = growth inhibition above about 70%; inactive = the rest.

A short description of assay [1]: NCI Yeast Anticancer Drug Screen. Data for the rad50 strain (AID 155).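 Also: 0% = growth of vehicle-only cultures of the same strain.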 To be noted: S. cerevisiae rad50 strain growth inhibition, active compounds read high. The essentials:
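Readout: growth inhibition relative to vehicle-treated cultures. Compound exposure was carried out in a genetically defined yeast strain deficient in DNA damage repair.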

Assay [2] can be described thus: NCI Yeast Anticancer Drug Screen. Data for the mec2-1 strain (AID 157). To be noted: S. cerevisiae mec2-1 strain, active compounds read high. The essentials:
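Cells of the genetically defined mec2-1 yeast strain are incubated with test compound. Inhibition of growth is calculated against vehicle-treated controls.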

The nature of assay [3]: NCI Yeast Anticancer Drug Screen. Data for the sgs1 mgt1 strain (AID 161).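 Also: 0% = growth of cultures given vehicle only.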 The conditions noted are these: S. cerevisiae sgs1 mgt1 strain, active compounds read high. Summed up:
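Test agents were incubated with a DNA-repair-mutant yeast strain. Growth was then read and compared against vehicle-treated controls.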

Assay [4] is described as follows: NCI Yeast Anticancer Drug Screen. Data for the cln2 rad14 strain (AID 165).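 Also: 0% = growth equal to vehicle treated cultures.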 The conditions noted are these: S. cerevisiae cln2 rad14 strain, active compounds read high. The essentials: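 The screen exposed genetically defined yeast (cln2 rad14) to test compounds and scored growth inhibition relative to vehicle-treated controls.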
Assay [5] can be described thus: NCI Yeast Anticancer Drug Screen. Data for the bub3 strain (AID 167). To be noted: S. cerevisiae bub3 mutant strain, active compounds read high. Summed up: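 Readout: yeast growth inhibition, expressed relative to vehicle-only wells. The test organism is a mutant strain from a panel with lesions in DNA repair or checkpoint genes.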
The nature of assay [6]: NCI Yeast Anticancer Drug Screen. Data for the mlh1 rad18 strain (AID 175). The conditions noted are these: S. cerevisiae mlh1 rad18 strain growth inhibition, active compounds read high. Summed up:
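Compound-treated yeast growth, normalised to vehicle controls. Strain bears defined DNA repair mutations.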

Setting [7] is: at 5.0 µM (retest, dose inferred, filed as 0.5).
The mark [8] stands for this setting: at 50.0 µM (retest, dose inferred, filed as 5.0).

With `CC(C)CCSc1ncnc2nc[nH]c12`, the growth inhibition is 1% in assay [1] (setting [7]); 6% in assay [1] (setting [8]); 48.1% in assay [1] (at 50.0 µM); -5% in assay [2] (setting [7]); 3% in assay [2] (setting [8]); 53.5% in assay [2] (at 50.0 µM). Also, the growth inhibition is -1% in assay [3] (setting [7]); 1% in assay [3] (setting [8]); 63% in assay [3] (at 50.0 µM); -4% in assay [4] (setting [7]); 9% in assay [4] (setting [8]); 29.8% in assay [4] (at 50.0 µM). The growth inhibition in assay [5] (setting [7]) was -2%; in assay [5] (setting [8]) it was 8%; in assay [5] (at 50.0 µM), 73.5% (active); in assay [6] (setting [7]) it was -1%; in assay [6] (setting [8]), 6%; in assay [6] (at 50.0 µM), 33.8%.

For the molecule `CC1=C(C(=O)OCCO[N+](=O)[O-])C(c2ccccc2[N+](=O)[O-])C(C(=O)OC(C)C)=C(C)N1` (stereo not given), the growth inhibition in assay [1] (setting [7]) was 11%; in assay [1] (setting [8]), 97% (active); in assay [1] (at 50.0 µM), 83.5% (active); in assay [2] (setting [7]), 22%; in assay [2] (setting [8]) it was 97% (active); in assay [2] (at 50.0 µM), 87.7% (active). Besides, the growth inhibition was -2% in assay [3] (setting [7]); 97% (active) in assay [3] (setting [8]); 90.3% (active) in assay [3] (at 50.0 µM); 10% in assay [4] (setting [7]); 92% (active) in assay [4] (setting [8]); 86.9% (active) in assay [4] (at 50.0 µM). Moreover, the growth inhibition in assay [5] (setting [7]) is -3%; in assay [5] (setting [8]), 97% (active); in assay [5] (at 50.0 µM) it was 89.6% (active); in assay [6] (setting [7]), 19%; in assay [6] (setting [8]), 97% (active); in assay [6] (at 50.0 µM) it was 85.5% (active).

Take `COc1cccc(/C=C2\CCC(CN(C)C)C2=O)c1` (stereo not given): the growth inhibition in assay [1] (setting [7]) is 27%; in assay [1] (setting [8]) it was 95% (active); in assay [1] (at 50.0 µM), 93.5% (active); in assay [2] (setting [7]) it was 21%; in assay [2] (setting [8]) it was 99% (active); in assay [2] (at 50.0 µM) it was 93.8% (active). Moreover, the growth inhibition was 39% in assay [3] (setting [7]); 99% (active) in assay [3] (setting [8]); 93.3% (active) in assay [3] (at 50.0 µM); 28% in assay [4] (setting [7]); 98% (active) in assay [4] (setting [8]); 91.6% (active) in assay [4] (at 50.0 µM). For the same molecule, the growth inhibition in assay [5] (setting [7]) is 48%; in assay [5] (setting [8]), 99% (active); in assay [5] (at 50.0 µM), 92.5% (active); in assay [6] (setting [7]), 35%; in assay [6] (setting [8]), 99% (active); in assay [6] (at 50.0 µM), 91.7% (active).

Turning to `O=S(=O)(C#Cc1ccccc1)c1ccccc1`, the growth inhibition was 12% in assay [1] (setting [7]); 98% (active) in assay [1] (setting [8]); 99.4% (active) in assay [1] (at 50.0 µM); -11% in assay [2] (setting [7]); 99% (active) in assay [2] (setting [8]); 99.5% (active) in assay [2] (at 50.0 µM). The growth inhibition in assay [3] (setting [7]) was 24%; in assay [3] (setting [8]), 99% (active); in assay [3] (at 50.0 µM), 99.4% (active); in assay [4] (setting [7]), 7%; in assay [4] (setting [8]), 99% (active); in assay [4] (at 50.0 µM) it was 99.2% (active). Moreover, the growth inhibition is 3% in assay [5] (setting [7]); 98% (active) in assay [5] (setting [8]); 99.1% (active) in assay [5] (at 50.0 µM); 16% in assay [6] (setting [7]); 99% (active) in assay [6] (setting [8]); 99% (active) in assay [6] (at 50.0 µM).

For the molecule `Cc1ccc2c(c1)C1C(CC2)C2C(=O)OC(=O)C2C2CCc3ccc(C)cc3C21` (stereo not given), the growth inhibition in assay [1] (setting [7]) was 35%; in assay [1] (setting [8]), 97% (active); in assay [1] (at 50.0 µM), 35.4%; in assay [2] (setting [7]), 21%; in assay [2] (setting [8]), 98% (active); in assay [2] (at 50.0 µM) it was 14.3%. Further, the growth inhibition is 6% in assay [3] (setting [7]); 99% (active) in assay [3] (setting [8]); 1.35% in assay [3] (at 50.0 µM); 20% in assay [4] (setting [7]); 90% (active) in assay [4] (setting [8]); 0.4% in assay [4] (at 50.0 µM). For the same molecule, the growth inhibition is 19% in assay [5] (setting [7]); 97% (active) in assay [5] (setting [8]); 10.3% in assay [5] (at 50.0 µM); 29% in assay [6] (setting [7]); 98% (active) in assay [6] (setting [8]); 38.4% in assay [6] (at 50.0 µM).

In the case of `COc1ccc(CNc2nc3cc(C(F)(F)F)ccc3nc2C)cc1OC`, the growth inhibition in assay [1] (setting [7]) is -9%; in assay [1] (setting [8]), 22%; in assay [1] (at 50.0 µM) it was 87.8% (active); in assay [2] (setting [7]), -34%; in assay [2] (setting [8]), 39%; in assay [2] (at 50.0 µM), 91.3% (active). The growth inhibition in assay [3] (setting [7]) was 6%; in assay [3] (setting [8]) it was 38%; in assay [3] (at 50.0 µM) it was 91.4% (active); in assay [4] (setting [7]), 11%; in assay [4] (setting [8]) it was 74% (active); in assay [4] (at 50.0 µM), 92.7% (active). The growth inhibition was -30% in assay [5] (setting [7]); 18% in assay [5] (setting [8]); 89.7% (active) in assay [5] (at 50.0 µM); -19% in assay [6] (setting [7]); 18% in assay [6] (setting [8]); 89.2% (active) in assay [6] (at 50.0 µM).

Turning to `CCC[CH2][Sn]1([CH2]CCC)[O]CC([CH2][Sn]([c]2ccccc2)([c]2ccccc2)[c]2ccccc2)[O]1` (stereo not given), the growth inhibition in assay [1] (setting [7]) is 100% (active); in assay [1] (setting [8]) it was 100% (active); in assay [1] (at 50.0 µM), 90.3% (active); in assay [2] (setting [7]), 97% (active); in assay [2] (setting [8]) it was 97% (active); in assay [2] (at 50.0 µM) it was 91.7% (active). Also, the growth inhibition is 99% (active) in assay [3] (setting [7]); 99% (active) in assay [3] (setting [8]); 90.8% (active) in assay [3] (at 50.0 µM); 99% (active) in assay [4] (setting [7]); 99% (active) in assay [4] (setting [8]); 91.7% (active) in assay [4] (at 50.0 µM). Moreover, the growth inhibition in assay [5] (setting [7]) was 97% (active); in assay [5] (setting [8]) it was 97% (active); in assay [5] (at 50.0 µM) it was 91.3% (active); in assay [6] (setting [7]) it was 98% (active); in assay [6] (setting [8]), 98% (active); in assay [6] (at 50.0 µM) it was 89% (active).

Take `Nc1nc2ccccc2cc1C(=O)O`: the growth inhibition in assay [1] (setting [7]) is -162%; in assay [1] (setting [8]) it was -150%; in assay [1] (at 50.0 µM), -2.25%; in assay [2] (setting [7]), -49%; in assay [2] (setting [8]), -47%; in assay [2] (at 50.0 µM), 19.3%. Further, the growth inhibition is -61% in assay [3] (setting [7]); -55% in assay [3] (setting [8]); -7.95% in assay [3] (at 50.0 µM); -54% in assay [4] (setting [7]); -48% in assay [4] (setting [8]); 63.5% in assay [4] (at 50.0 µM). The growth inhibition in assay [5] (setting [7]) is -69%; in assay [5] (setting [8]) it was -70%; in assay [5] (at 50.0 µM), 12.5%; in assay [6] (setting [7]) it was -140%; in assay [6] (setting [8]) it was -107%; in assay [6] (at 50.0 µM), 3.9%.

For the molecule `O=C1c2ccccc2-c2nc3ncccc3cc21`, the growth inhibition in assay [1] (setting [7]) is 27%; in assay [1] (setting [8]), 93% (active); in assay [1] (at 50.0 µM), 95.7% (active); in assay [2] (setting [7]), 6%; in assay [2] (setting [8]) it was 83% (active); in assay [2] (at 50.0 µM), 56.1%. Moreover, the growth inhibition was 4% in assay [3] (setting [7]); 78% (active) in assay [3] (setting [8]); 42.2% in assay [3] (at 50.0 µM); 6% in assay [4] (setting [7]); 63% in assay [4] (setting [8]); 57.9% in assay [4] (at 50.0 µM). Further, the growth inhibition in assay [5] (setting [7]) was 4%; in assay [5] (setting [8]) it was 57%; in assay [5] (at 50.0 µM), 79.4% (active); in assay [6] (setting [7]), -5%; in assay [6] (setting [8]), 88% (active); in assay [6] (at 50.0 µM) it was 71.4% (active).

For the molecule `COC(=O)c1nnn(-c2ccc(Cl)cc2Cl)c1C(=O)c1ccc(Cl)c(Cl)c1`, the growth inhibition in assay [1] (setting [7]) was 11%; in assay [1] (setting [8]), 99% (active); in assay [1] (at 50.0 µM), 98.3% (active); in assay [2] (setting [7]), 2%; in assay [2] (setting [8]) it was 99% (active); in assay [2] (at 50.0 µM), 95.5% (active). Also, the growth inhibition in assay [3] (setting [7]) was 4%; in assay [3] (setting [8]), 99% (active); in assay [3] (at 50.0 µM), 99% (active); in assay [4] (setting [7]) it was 11%; in assay [4] (setting [8]), 98% (active); in assay [4] (at 50.0 µM) it was 92.1% (active). For the same molecule, the growth inhibition was 17% in assay [5] (setting [7]); 99% (active) in assay [5] (setting [8]); 95.8% (active) in assay [5] (at 50.0 µM); 19% in assay [6] (setting [7]); 99% (active) in assay [6] (setting [8]); 98.7% (active) in assay [6] (at 50.0 µM).

Values taken from PubChem BioAssay (NCI).
